# In PubChem BioAssay (Tox21):
# Values joined by “and” are separate entries in the source; they are usually repeats but may differ in a detail not shown here. Equal entries are not always repeated. Records with an inconclusive call do not appear. Entries that show only a call come without a potency. Some compounds were tested as several samples or in several runs, with calls that do not always agree. Active and inactive are the calls of the source. Unless noted, calls come from the whole dose curve; as a rule, active = well fitted curve in the direction sought with a large enough effect in the repeat runs; inconclusive = weak or mixed curves; inactive = no such curve, though single readings can be large; an effect the other way counts as inactive or inconclusive.
# Legend:
# [1] = qHTS assay to identify small molecule antagonists of the thyroid receptor (TR) signaling pathway (AID 743065); note: series mostly up to about 70 µM; nearly all actives have a fitted effect of over 55% in size
# Summary of the method: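 Antagonism measured as loss of luciferase signal in GH3 cells stably carrying a TRE-luciferase reporter, co-treated with compound and T3 (1 nM final) for 23.5 h at 37 C. Viability was read in the same well by CellTiter-Fluor.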
# [2] = tested on: thyroid hormone receptor (rat, GH3 cells); assay: qHTS assay to identify small molecule agonists of the thyroid receptor (TR) signaling pathway (AID 743066; calls by dose curve)
# [3] = biological target: Estrogen receptor (Homo sapiens) (UniProt P03372); assay: qHTS assay to identify small molecule antagonists of the estrogen receptor alpha (ER-alpha) signaling pathway (AID 743069; active = well fitted curve in the direction sought with a large enough effect in the signal ratio in the repeat runs, not every such curve was filed as active; the % refers to the signal ratio)
# Summary of the method: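 ER-alpha-UAS-bla GripTite HEK293 line; 2% charcoal-stripped FBS overnight; plated, 4 hr 37C/5% CO2; cpd in DMSO + 17beta-estradiol, 18 hr 37C; LiveBLAzer B/G FRET substrate 2 hr RT; fluorescence intensity.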
# [4] = qHTS assay to identify small molecule antagonists of the estrogen receptor alpha (ER-alpha) signaling pathway - cell viability counter screen (AID 743074; calls by dose curve;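 note: HEK293 cells carrying ER-alpha-UAS-bla reporter stimulated with 17beta-estradiol; nearly all actives have a fitted effect of over 45% in size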)
# [5] = biological target: Estrogen receptor (Homo sapiens) (UniProt P03372); assay: qHTS assay to identify small molecule agonists of the estrogen receptor alpha (ER-alpha) signaling pathway (AID 743075; calls by dose curve;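 note: HEK293 GripTite cells with ER-alpha and UAS-driven beta-lactamase reporter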; note: potency is the fitted concentration of half-maximal effect)
# [6] = biological target: Estrogen receptor (Homo sapiens) (UniProt P03372); assay: qHTS assay to identify small molecule agonists of the estrogen receptor alpha (ER-alpha) signaling pathway using the BG1 cell line (AID 743079); note: nearly all actives have a fitted effect of over 20% in size; note: potency is the fitted concentration of half-maximal effect
# [7] = qHTS assay to identify small molecule antagonists of the estrogen receptor alpha (ER-alpha) signaling pathway using the BG1 cell line (AID 743080; calls by dose curve;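 note: BG1 cells stimulated with 17beta-estradiol alongside compound; series mostly up to about 70 µM; nearly all actives have a fitted effect of over 25% in size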)
# Summary of the method: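 Endogenous full-length ER-alpha in BG1-Luc-4E2 cells drives a stably integrated 4×ERE luciferase gene; compounds were tested against 17beta-estradiol over 21.5 h, with luminescence and multiplexed viability fluorescence recorded.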
# [8] = qHTS assay to identify small molecule antagonists of the estrogen receptor alpha (ER-alpha) signaling pathway using the BG1 cell line - cell viability counter screen (AID 743081);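 note: compound given together with 17beta-estradiol as the ER stimulus; series mostly up to about 70 µM; nearly all actives have a fitted effect of over 45% in size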
# Aromatase (Homo sapiens) = Aromatase (Homo sapiens) (UniProt P11511); assay: qHTS assay to identify aromatase inhibitors (AID 743083); note: series mostly up to about 70 µM; nearly all actives have a fitted effect of over 55% in size
# [9] = qHTS assay to identify aromatase inhibitors - cell viability counter screen (AID 743084);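 note: cells stimulated with testosterone during compound exposure; nearly all actives have a fitted effect of over 55% in size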
# [10] = biological target: Aryl hydrocarbon receptor (Homo sapiens) (UniProt P35869); assay: qHTS assay to identify small molecule that activate the aryl hydrocarbon receptor (AhR) signaling pathway (AID 743085); note: nearly all actives have a fitted effect of over 15% in size; note: potency is the fitted concentration of half-maximal effect;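 for activation: HG2L7.5c1 human HepG2 liver cells with stably integrated DRE-driven firefly reporter; series mostly up to about 70 µM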
# Summary of the method: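 Steps: seed HepG2-AhR-luc cells; allow 5 h at 37C; pin-transfer test compound or vehicle; incubate 24 h at 37C; add viability dye (30 min, 37C) and read fluorescence; add luciferase substrate (30 min, RT) and read luminescence.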
# [11] = qHTS assay to identify small molecule that activate the aryl hydrocarbon receptor (AhR) signaling pathway - cell viability counter screen (AID 743086);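 note: HepG2 liver cells carrying the AhR DRE luciferase reporter; series mostly up to about 70 µM; nearly all actives have a fitted effect of over 45% in size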
# Summary of the method: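 Cytotoxicity counter screen: CellTiter-Fluor signal (30 min, 37 C) in 4000 HepG2 cells/well carrying the DRE-luciferase reporter, following 24 h compound exposure at 37 C.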
# [12] = biological target: Peroxisome proliferator-activated receptor gamma (Homo sapiens) (UniProt P37231); assay: qHTS assay to identify small molecule antagonists of the peroxisome proliferator-activated receptor gamma (PPARg) signaling pathway (AID 743191; calls by dose curve; note: series mostly up to about 63 µM; nearly all actives have a fitted effect of over 30% in size)
# Summary of the method: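 Beta-lactamase reporter under UAS control in HEK293H PPARg-bla cells; compound treatment 17 h at 37C. Read-out: fluorescence intensity after 1 h room-temperature incubation with LiveBLAzer B/G FRET substrate.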
# [13] = qHTS assay to identify small molecule antagonists of the peroxisome proliferator-activated receptor gamma (PPARg) signaling pathway - cell viability counter screen (AID 743194); note: nearly all actives have a fitted effect of over 55% in size
# Summary of the method: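 Viability was measured as CellTiter-Glo luminescence in GeneBLAzer PPARg UAS-bla HEK293H cells. These cells had been exposed 17 h at 37 C to compounds together with rosiglitazone at 50 nM final, with the beta-lactamase readout taken in the same wells.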
# [14] = qHTS assay for small molecule agonists of the antioxidant response element (ARE) signaling pathway (AID 743202; active = well fitted activation curve with a large enough effect in the signal ratio in the repeat runs, not every such curve was filed as active; the % refers to the signal ratio)
# Summary of the method: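 Quantitative high-throughput format in HepG2 cells bearing an integrated ARE-beta-lactamase reporter. Compound exposure lasted 16 h at 37 C, and fluorescence was read 2 h after adding LiveBLAzer B/G substrate at room temperature.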
# [15] = qHTS assay for small molecule activators of the heat shock response signaling pathway - cell viability counter screen (AID 743209); note: nearly all actives have a fitted effect of over 50% in size
# Summary of the method: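 Readout: CellTiter-Glo luminescence, 30 min at room temperature. System: HSE-bla HeLa cells, 1500/well, plated overnight. Treatment: compounds in DMSO, 5 h at 37 C.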
# [16] = qHTS assay for small molecule activators of the heat shock response signaling pathway (AID 743210; active = well fitted activation curve with a large enough effect in the signal ratio in the repeat runs, with a control signal flat, not every such curve was filed as active; the % refers to the signal ratio;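 note: HeLa cells with beta-lactamase reporter driven by heat shock elements; series mostly up to about 63 µM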)
# Summary of the method: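 HeLa HSE-bla cells, overnight plating; cpd in DMSO 5 h, 37 C; LiveBLAzer B/G FRET substrate 2.5 h RT; fluorescence intensity read.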
# [17] = qHTS assay to identify small molecule agonists of the peroxisome proliferator-activated receptor delta (PPARd) signaling pathway - cell viability counter screen (AID 743211); note: nearly all actives have a fitted effect of over 55% in size
# Summary of the method: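 Viability of GeneBLAzer PPARd UAS-bla HEK293H cells was assessed after 17 h compound incubation at 37C, using CellTiter-Glo reagent added after the reporter read and luminescence recorded 30 min later.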
# [18] = biological target: Peroxisome proliferator-activated receptor gamma (Homo sapiens) (UniProt P37231); assay: qHTS assay to identify small molecule agonists of the peroxisome proliferator-activated receptor gamma (PPARg) signaling pathway (AID 743094; active = well fitted activation curve with a large enough effect in the signal ratio in the repeat runs, not every such curve was filed as active; the % refers to the signal ratio)
# Summary of the method: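 Compounds dissolved in DMSO were added to PPARg UAS-bla HEK293H cells for 17 h at 37C, and reporter expression was quantified by fluorescence intensity after 1 h with LiveBLAzer B/G FRET substrate.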
# [19] = qHTS assay for small molecule agonists of the antioxidant response element (ARE) signaling pathway - cell viability counter screen (AID 743203; calls by dose curve; note: nearly all actives have a fitted effect of over 55% in size)
# Summary of the method: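 Following 16 hrs of compound treatment at 37C, HepG2 cells with an ARE-controlled beta-lactamase gene were lysed with CellTiter-Glo. Luminescence was read after 30 min at room temperature.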
# Sequence of Aryl hydrocarbon receptor (Homo sapiens) (P35869 whole entry, looked up): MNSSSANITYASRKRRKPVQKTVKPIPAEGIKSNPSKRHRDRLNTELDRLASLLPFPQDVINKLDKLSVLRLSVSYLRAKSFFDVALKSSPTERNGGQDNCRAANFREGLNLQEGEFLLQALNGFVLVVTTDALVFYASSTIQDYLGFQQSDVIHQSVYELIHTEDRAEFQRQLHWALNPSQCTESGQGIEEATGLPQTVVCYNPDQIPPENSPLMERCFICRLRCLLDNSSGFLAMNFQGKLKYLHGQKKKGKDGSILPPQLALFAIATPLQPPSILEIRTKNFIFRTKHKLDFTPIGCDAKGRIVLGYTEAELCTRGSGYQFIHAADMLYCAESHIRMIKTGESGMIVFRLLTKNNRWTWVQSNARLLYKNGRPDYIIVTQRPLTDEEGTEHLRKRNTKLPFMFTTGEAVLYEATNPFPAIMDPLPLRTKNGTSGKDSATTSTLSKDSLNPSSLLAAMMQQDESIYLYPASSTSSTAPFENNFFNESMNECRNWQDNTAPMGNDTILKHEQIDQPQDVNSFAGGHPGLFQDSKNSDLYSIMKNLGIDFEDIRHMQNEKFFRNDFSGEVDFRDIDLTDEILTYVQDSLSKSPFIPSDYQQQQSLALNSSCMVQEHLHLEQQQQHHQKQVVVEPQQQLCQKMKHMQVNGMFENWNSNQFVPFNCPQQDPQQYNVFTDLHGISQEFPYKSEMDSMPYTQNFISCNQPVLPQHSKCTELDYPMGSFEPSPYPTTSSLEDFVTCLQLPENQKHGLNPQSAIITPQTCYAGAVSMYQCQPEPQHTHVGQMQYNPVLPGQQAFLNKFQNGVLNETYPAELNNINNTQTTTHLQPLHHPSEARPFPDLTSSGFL
# Sequence of Estrogen receptor (Homo sapiens) (P03372 whole entry, looked up): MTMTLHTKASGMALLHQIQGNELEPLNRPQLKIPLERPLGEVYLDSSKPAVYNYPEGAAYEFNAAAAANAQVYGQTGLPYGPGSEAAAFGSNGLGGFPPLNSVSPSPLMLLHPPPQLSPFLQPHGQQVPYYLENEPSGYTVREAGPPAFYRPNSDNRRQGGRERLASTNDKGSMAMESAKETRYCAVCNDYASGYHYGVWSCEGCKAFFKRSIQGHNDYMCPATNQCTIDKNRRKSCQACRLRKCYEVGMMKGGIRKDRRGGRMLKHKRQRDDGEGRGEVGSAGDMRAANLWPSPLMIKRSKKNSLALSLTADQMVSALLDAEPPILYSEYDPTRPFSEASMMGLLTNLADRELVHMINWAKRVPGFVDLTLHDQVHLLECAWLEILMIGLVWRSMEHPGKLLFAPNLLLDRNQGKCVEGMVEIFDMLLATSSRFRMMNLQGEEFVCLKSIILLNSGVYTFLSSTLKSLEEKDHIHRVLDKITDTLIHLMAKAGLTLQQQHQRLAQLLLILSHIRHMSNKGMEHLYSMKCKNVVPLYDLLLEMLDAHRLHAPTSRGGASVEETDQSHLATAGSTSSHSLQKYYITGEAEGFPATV
# Sequence of Aromatase (Homo sapiens) (P11511 whole entry, looked up): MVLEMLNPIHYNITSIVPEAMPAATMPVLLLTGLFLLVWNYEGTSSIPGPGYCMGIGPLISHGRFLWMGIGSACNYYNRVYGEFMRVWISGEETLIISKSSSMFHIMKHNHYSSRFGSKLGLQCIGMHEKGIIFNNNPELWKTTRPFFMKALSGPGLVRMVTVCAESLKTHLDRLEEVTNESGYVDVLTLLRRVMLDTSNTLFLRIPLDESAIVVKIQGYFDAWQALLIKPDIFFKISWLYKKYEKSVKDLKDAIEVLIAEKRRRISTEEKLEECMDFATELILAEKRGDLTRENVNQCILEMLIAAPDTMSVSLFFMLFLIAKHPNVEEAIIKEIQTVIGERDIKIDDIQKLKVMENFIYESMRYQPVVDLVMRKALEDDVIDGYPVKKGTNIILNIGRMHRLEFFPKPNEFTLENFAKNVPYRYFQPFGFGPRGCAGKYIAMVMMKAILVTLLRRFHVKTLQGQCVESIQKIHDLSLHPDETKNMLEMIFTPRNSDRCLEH
# Sequence of Peroxisome proliferator-activated receptor gamma (Homo sapiens) (P37231 whole entry, looked up): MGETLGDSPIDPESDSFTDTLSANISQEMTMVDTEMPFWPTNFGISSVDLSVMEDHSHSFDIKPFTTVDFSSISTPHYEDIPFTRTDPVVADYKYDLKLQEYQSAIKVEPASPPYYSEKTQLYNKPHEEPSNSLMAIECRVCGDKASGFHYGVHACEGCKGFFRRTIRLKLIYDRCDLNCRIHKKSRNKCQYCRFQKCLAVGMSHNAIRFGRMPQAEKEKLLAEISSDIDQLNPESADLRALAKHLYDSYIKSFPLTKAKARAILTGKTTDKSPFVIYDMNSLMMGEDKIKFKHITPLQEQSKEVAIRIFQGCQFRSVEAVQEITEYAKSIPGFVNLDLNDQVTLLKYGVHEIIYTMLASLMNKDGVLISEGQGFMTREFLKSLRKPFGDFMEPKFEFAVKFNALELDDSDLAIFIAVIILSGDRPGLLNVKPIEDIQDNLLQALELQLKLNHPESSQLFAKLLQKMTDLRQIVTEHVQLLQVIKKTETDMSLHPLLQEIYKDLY
SMILES,Potency [1],outcome [2],Potency [3],outcome [4],Potency [5],Potency [6],outcome [7],Potency [8],Potency (Aromatase (Homo sapiens)),Potency [9],Potency [10],Potency [11],outcome [12],outcome [13],Potency [14],outcome [15],outcome [16],outcome [17],outcome [18],Potency [19]
CC(=O)OCCOC(C)=O,inactive,inactive,inactive,inactive,inactive,inactive,inactive,inactive,inactive,inactive,inactive,inactive,inactive,inactive,inactive,inactive,inactive,inactive,,
O=C(O)c1cc2ccccc2cc1O,inactive,inactive,inactive,inactive,inactive and 49 µM [activator] (active),54.1 µM (active) and 48.6 µM (active),inactive,inactive,inactive,inactive,60.7 µM (active) and 30.6 µM (active),inactive,inactive,inactive,,inactive,,inactive,inactive,inactive
CC1(C)S[C@@H]2[C@H](NC(=O)COc3ccccc3)C(=O)N2[C@H]1C(=O)O,inactive,inactive,inactive,inactive,inactive,inactive,inactive,inactive,inactive,inactive,inactive,inactive,inactive,inactive,,inactive,inactive,inactive,inactive,
CC(=O)OCc1ccco1,inactive,inactive,inactive,inactive,inactive,inactive,inactive,inactive,inactive,inactive,inactive,inactive,inactive,inactive,,inactive,inactive,inactive,inactive,
CCNc1cccc(C)c1,inactive,inactive,inactive,inactive,inactive,inactive,inactive,inactive,inactive,inactive,inactive,inactive,inactive,,,inactive,inactive,inactive,inactive,
CC(C)(C)c1cc(Cc2cc(C(C)(C)C)c(O)c(C(C)(C)C)c2)cc(C(C)(C)C)c1O,inactive,inactive,inactive,inactive,inactive,inactive,inactive,inactive,inactive,inactive,inactive,inactive,inactive,inactive,inactive,inactive,inactive,inactive,,
OCc1ccccc1,inactive,inactive,inactive,inactive,inactive,inactive,inactive,inactive,inactive,inactive,inactive,inactive,inactive,inactive,inactive,inactive,inactive,inactive,,inactive
COc1ccc(N)c(C)c1,inactive,inactive,inactive,inactive,inactive,,inactive,inactive,inactive,inactive,inactive,inactive,,inactive,,inactive,inactive,inactive,,inactive
CC(C)CCCCCCCOC(=O)CCCCC(=O)OCCCCCCCC(C)C,inactive,inactive,,inactive,,,,inactive,inactive,inactive,inactive,inactive,inactive,,,inactive,inactive,inactive,inactive,
